High-throughput results from PubChem.
Shown are actives, neighbours in structure and some others; about 3.7% of the full set was active somewhere.
HTT aggregate – mutant huntingtin aggregation inhibition; PC12 HttQ103-GFP aggregates, Acumen cytometry, 40 h; Potency, µM (doses to about 46.1 µM), without a hit: at the highest dose activity change, negative = inhibition, actives largely listed as inhibitors; hit rate 1.1% among 220,000; also: % is scaled to controls: 0 for no effect and ±100 for the full control effect; nearly all actives have a fitted effect of over 60% in size
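Using laser scanning cytometry, GFP-positive aggregates were counted after lysis of PC12 cells induced with 100 nM tebufenozide to express HTT exon 1 Q103–GFP. Compounds were tested in titration.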
Tau fibril FP – blocks human tau fibril formation measured by polarization | K18 P301L tau heparin fibrillization, Alexa594 FP, 6 h | Potency, µM (doses to about 57.7 µM), without a hit: at the top dose activity, negative = inhibition, actives largely listed as inhibitors | hit rate 0.39% among 280,000; also: % is scaled to controls: 0 for no effect and ±100 for the full control effect; nearly all actives have a fitted effect of over 55% in size
Target sequence (P10636 561-689 P618L limits assumed): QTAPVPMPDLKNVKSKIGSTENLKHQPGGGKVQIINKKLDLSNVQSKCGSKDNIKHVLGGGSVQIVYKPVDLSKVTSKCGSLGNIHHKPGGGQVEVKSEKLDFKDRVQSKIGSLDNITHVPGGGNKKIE
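Read-out: fluorescence polarization of Alexa 594-labeled tau (0.24 uM), 555 nm excitation, 632 nm emission. Mixtures held 15 uM unlabeled K18 P301L, compound and 20 uM heparin, pH 7 acetate buffer, incubated 6 hr at 37 C.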
HTT ATP protect – protects HTT-Q103 PC12 cells, measured by ATP; PC12 HTT-Q103 induced, cytoprotection, ATP luminescence, 40 h; Potency, µM (series often up to 56.4 µM), without a hit: cytoprotection (ATP increase), most hits filed as activators; hit rate 0.14% among 230,000; AID 1471; also: % of control where 0% means no effect; nearly all actives have a fitted effect of over 45% in size
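Cells were plated at 1500 per well in phenol red-free DMEM with 5% equine and 5% calf serum. Tebufenozide (100 nM final) and compounds were added, then ATPlite reagent, and luminescence was read.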
Tau ThT inhib – tau fibrillization inhibition (ThT binding) | recombinant tau K18 P301L, heparin-induced fibrillization, ThT fluorescence | hit rate 2.1% among 270,000 | Potency, µM (series often up to 57.4 µM), for inactives: at the highest dose activity, negative = inhibition, most hits filed as inhibitors | P10636; also: % is scaled to controls: 0 for no effect and ±100 for the full control effect; nearly all actives have a fitted effect of over 55% in size
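Heparin-induced (20 uM) aggregation of recombinant human K18 P301L tau, 15 uM unlabeled with 0.24 uM labeled, pH 7 acetate buffer, 6 hr at 37 C with compound. Fibrils quantified by 30 uM ThT fluorescence after 1 hr ambient incubation.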
Tau fluor cs – counter-screen for tau fibril formation inhibitors; tau K18 P301L Alexa594 fluorescence, heparin fibrillization; Potency, µM (series often up to 57.7 µM), inactives show at the top dose activity change, negative = decrease; hit rate 0.93% among 280,000; AID 1463; also: % is scaled to controls: 0 for no effect and ±100 for the full control effect; nearly all actives have a fitted effect of over 55% in size
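Human tau K18 P301L (15 uM unlabeled, 0.24 uM Alexa 594-labeled) in 100 mM sodium acetate pH 7 with 20 uM heparin, 6 hr at 37 C. ThT 30 uM added, 1 hr ambient; Alexa 594 FP and total fluorescence read at 555/632 nm.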
Active calls of the source: *; ? = inconclusive; . = not tested or not shown; [ ] = dose if it differs, or a comment. Calls follow the shape of the dose curve; as a rule, active = well fitted curve in the direction sought with a large enough effect; inconclusive = small, poorly fitted or top-dose-only effect, or another doubt; inactive = no such curve, though single readings can be large; an effect the other way counts as inactive or inconclusive. Potency is read from the fitted curve at half-maximal effect.

SMILES | HTT aggregate | Tau fibril FP | HTT ATP protect | Tau ThT inhib | Tau fluor cs
Cc1cc(C)c2[nH]c(=O)c(C(c3nnnn3CC3CCCO3)N3CCC(C)CC3)cc2c1 (stereo unspecified) | -1% | -13% | -5% | -24% | -15%
CSc1nc(N)c2ncn([C@@H]3O[C@H](COP(=O)(O)OP(=O)(O)O)[C@H](O)[C@H]3O)c2n1 | . | -9% | . | -7% | -11%
O=C(O)Cc1ccc(N=Nc2c(O)c(C(=O)O)cc3ccccc23)cc1 | -15%[9.22 µM] | ? | -4%[10 µM] | 13µM* | -27%
COc1cccc(Nc2nc(-c3ccccc3)c3cc(C)ccc3n2)c1 | . | -10% | . | ? | ?
Cc1nc(N=Nc2cc(S(=O)(=O)O)c3cc([N+](=O)[O-])cc(S(=O)(=O)O)c3c2)c(COP(=O)(O)O)c(C=O)c1O | . | 20µM* | -62% | 8.9µM* | 14µM*[quencher]
N#Cc1c(NC(=O)c2ccc(Br)o2)n(-c2ccccc2)c2nc3ccccc3nc12 | -4%[9.22 µM] | -14% | -23%[0.074 µM] | 25µM* | -26%
Oc1ccc(/C=N/N2CCN(C3c4ccccc4-c4ccccc43)CC2)cc1 | 1%[9.22 µM] | -9% | -2%[10 µM] | -7% | ?
Cc1cc(/C=C2\C(=N)N3N=C(c4ccco4)SC3=NC2=O)c(C)n1Cc1ccccc1 | -15%[9.22 µM] | -7% | 5%[10 µM] | 13µM* | ?
NC(=O)CC(NC(=O)c1ccccc1)c1ccc(NCc2ccccc2)c([N+](=O)[O-])c1 (stereo unspecified) | -26%[9.22 µM] | -3% | 2%[10 µM] | 13µM* | -28%
CCOC(=O)c1ccc(NC(=O)c2nc[nH]c2C(=O)N[C@@H](Cc2ccccc2)C(=O)OC(C)(C)C)cc1 | -9%[9.22 µM] | ? | 2%[10 µM] | ? | ?
COc1cccc(-c2nc3c(C#N)c[nH]n3c2NC2CCCC2)c1OC | . | 8% | . | ? | -11%
O=C1CC(c2ccccc2)Cc2[nH]c(=O)c(C(=O)Nc3cccc(F)c3)cc21 (stereo unspecified) | . | -4% | . | 10% | 12%
Cc1ccc(C(=O)O/N=C\c2ccc(N3CCCCC3)c([N+](=O)[O-])c2)cc1 | -15% | 11% | -18% | 4.5µM* | -17%
CC(C)N(CC(=O)O)CC(=O)O | . | . | -10%[10 µM] | . | .
CCc1c(C)nc2ncnn2c1Nc1ccc(C(C)=O)cc1 | 7% | -1% | 3% | ? | -14%
N=C(N)C(N=Nc1ccccc1)C(=N)N (stereo unspecified) | . | . | -4%[10 µM] | . | .
COc1ccc(-c2nc3c(c4c2C[C@H](c2ccccc2)OC4)CN(C(=O)NCc2ccco2)CC3)c(C)c1 | . | -2%[11.6 µM] | -7%[10 µM] | -4%[11.5 µM] | -4%[11.6 µM]
C=CCn1c(=O)n(CCOC)c(=O)c2sc3ccccc3c21 | 22µM* | -2% | 17%[10 µM] | ? | -9%
CC(=O)Nc1ccc(NC(=O)c2ccc3c(c2)N(Cc2cccc(Cl)c2)C(=O)c2ccccc2S3(=O)=O)cc1 | . | 16µM* | . | -11% | ?
COc1cc(=O)n(C)c2c(OC[C@@H](O)C(C)(C)O)cccc12 | . | . | -7%[40.3 µM] | . | .
C/C(=N\N=C(N)N)c1cccc(Cl)c1 | 5µM* | 7% | -183% | 19% | 12%
Cc1cc(=O)[nH]c(SCC(=O)Nc2cccc3ccccc23)c1C#N | 3.2µM* | 9% | 20% | -7% | -4%
O=C(N/N=C/c1ccc(N2CCOCC2)c([N+](=O)[O-])c1)c1ccc(F)cc1 | 32% | 9% | 3% | 11µM* | -29%
CCCCC1=CC2=C(OC(C)=O)C(=O)C(C)(OC(=O)c3ccc(Cl)nc3)C(=O)C2=CO1 (stereo unspecified) | . | ? | -27% | 22µM* | ?
CCN(CC)c1ccc(Nc2nc(N3CCOCC3)c3ccccc3n2)cc1 | 7.9µM* | 17% | -4% | ? | ?
SMILES | HTT aggregate | Tau fibril FP | HTT ATP protect | Tau ThT inhib | Tau fluor cs
CCn1c(C(=O)NCc2ccc(C)cc2)cc2sc(Cl)cc21 | . | -17% | . | -5% | -21%
CCCCN1C(=O)C(O)(c2c(C)[nH]c3ccccc23)c2ccccc21 (stereo unspecified) | . | 4% | . | -12% | -26%
Fc1ccccc1N1CCN(c2c3c(nc4nncn24)CCC3)CC1 | . | 0% | . | ? | -8%
CC(=O)c1cccc(NS(=O)(=O)c2ccc3[nH]c4c(c3c2)CCCCC4)c1 | . | 2% | . | -2% | 14µM*[quencher]
CCSc1ncc(/C=N/Nc2ccc([N+](=O)[O-])cc2)n1C | -4% | -12% | -24% | 0.89µM* | ?
CCOC(=O)Cn1c(=O)n(C2CCCCC2)c2nc(-c3cccc(C)c3)nc(C(N)=O)c21 | . | -3% | . | 6% | -3%
COCC#Cc1ccc(C2NC(C(=O)O)CCC2C)cc1 (stereo unspecified) | . | -9%[11.6 µM] | -48%[10 µM] | -2%[11.5 µM] | -2%[11.6 µM]
O=C(CC1Sc2ccccc2NC1=O)NNC(=O)Nc1ccc(Cl)cc1 (stereo unspecified) | -14%[9.22 µM] | -4% | 12%[10 µM] | . | 4%
COc1ccc2c(c1)C(=NN)c1cc(OC)ccc1-2 | -15% | 0% | -27% | 10µM* | ?
O=C(N/C(=C/c1ccc(Cl)cc1)c1nc2ccccc2[nH]1)c1ccco1 | 9% | 2% | 3% | -18% | -7%
O=c1[nH]c(SCc2c(Cl)c(Cl)c(Cl)c(Cl)c2Cl)nc(=S)[nH]1 | . | . | -11%[10 µM] | . | .
CC(=O)Nc1cccc(-c2csc(Nc3ccc(Cl)cn3)n2)c1 | -13%[9.22 µM] | -5% | -68% | ? | 13µM*[quencher]
CN(C1CCCCC1)S(=O)(=O)c1ccc(NC(=O)CCC(=O)O)cc1 | -11% | -3% | 2%[0.074 µM] | -5% | -3%
O=C(Nc1ccc(N2CCCC2)c(Cl)c1)c1ccco1 | -11% | 5% | -95% | ? | ?
Cc1ccc(O)c(N=CC2=C(O)c3ccccc3C2=O)c1 | -29% | ? | -15% | 25µM* | ?
C/C(=N\NC(=O)c1ccc(C)cc1C)c1ccc2c(c1)OCO2 | 2% | -2% | 9%[10 µM] | -9% | 11%
O=C(O)CNC(=O)[C@H]1NC(C(F)(F)F)(C(F)(F)F)OC1(C(F)(F)F)C(F)(F)F | . | . | -6%[10 µM] | . | .
CC(C)C[C@H](NC(=O)c1[nH]cnc1C(=O)Nc1ccc(Cl)cc1)C(=O)OC(C)(C)C | -20%[9.22 µM] | 11µM* | 15%[10 µM] | 18% | -26%
NC(N)=NC[C@H](N)C(=O)O | . | . | -5%[10 µM] | . | .
CCOc1ccc(/C=C2\SC(=O)N(c3ccc(O)cc3)C2=O)cc1OC | 4%[9.22 µM] | -3%[0.0958 µM] | -16%[10 µM] | . | 4%[0.0958 µM]
O=S(=O)(Nc1cccc2cccnc12)c1ccc(S(=O)(=O)N2CCCC2)cc1 | 0.79µM* | 12% | 0%[10 µM] | -2% | -25%
O=C(Nc1ccccc1)Nc1nnc(Cc2ccc([N+](=O)[O-])cc2)s1 | ? | ? | . | -14% | ?
COc1ccccc1/C=N/NC(=O)c1ccc(NC(=O)c2cccc([N+](=O)[O-])c2)cc1 | ? | 13% | -37% | ? | -24%
Cc1cc2cc(C(c3nnnn3Cc3ccco3)N3CCc4ccccc4C3)c(=O)[nH]c2cc1C (stereo unspecified) | 31% | ? | 2%[10 µM] | 28µM* | -24%
